# Assay results reported in PubChem BioAssay.
# This is one part of the list. Active and inactive are the calls of the source.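 Rule for the calls, unless noted: active = mean inhibition above about 50% in the one-dose retest (limit read from the data); inactive = the rest.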
# Columns and labels:
# [1] = target: Sentrin-specific protease 8 (Homo sapiens) (UniProt Q96LD8); assay: SENP8 protease inhibitors, retest, confirmation, biochemical, luminescence, single concentration (AID 488912;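 active = mean inhibition across replicates above about 50%, limit read from the data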); conditions: Recombinant SENP8, Z-RLRGG-aminoluciferin luminescence, 60 min; at 12.5 µM; stronger effect = higher value
# Sequence of Sentrin-specific protease 8 (Homo sapiens) (Q96LD8 whole entry, looked up): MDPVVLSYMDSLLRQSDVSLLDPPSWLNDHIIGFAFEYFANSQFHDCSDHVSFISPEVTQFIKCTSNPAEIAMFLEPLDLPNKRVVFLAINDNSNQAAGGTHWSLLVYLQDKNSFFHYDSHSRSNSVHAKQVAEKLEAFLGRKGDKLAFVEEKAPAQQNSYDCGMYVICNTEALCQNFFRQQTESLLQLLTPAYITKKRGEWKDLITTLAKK
# [2] = target: Sentrin-specific protease 6 (Homo sapiens) (UniProt Q9GZR1); assay: SENP6 protease inhibitors, confirmation, biochemical, luminescence, single concentration (AID 488915); conditions: recombinant SENP6, Z-RLRGG-aminoluciferin luminescence; at 12.5 µM; stronger effect = higher value
# Sequence of Sentrin-specific protease 6 (Homo sapiens) (Q9GZR1 628-1112 limits assumed): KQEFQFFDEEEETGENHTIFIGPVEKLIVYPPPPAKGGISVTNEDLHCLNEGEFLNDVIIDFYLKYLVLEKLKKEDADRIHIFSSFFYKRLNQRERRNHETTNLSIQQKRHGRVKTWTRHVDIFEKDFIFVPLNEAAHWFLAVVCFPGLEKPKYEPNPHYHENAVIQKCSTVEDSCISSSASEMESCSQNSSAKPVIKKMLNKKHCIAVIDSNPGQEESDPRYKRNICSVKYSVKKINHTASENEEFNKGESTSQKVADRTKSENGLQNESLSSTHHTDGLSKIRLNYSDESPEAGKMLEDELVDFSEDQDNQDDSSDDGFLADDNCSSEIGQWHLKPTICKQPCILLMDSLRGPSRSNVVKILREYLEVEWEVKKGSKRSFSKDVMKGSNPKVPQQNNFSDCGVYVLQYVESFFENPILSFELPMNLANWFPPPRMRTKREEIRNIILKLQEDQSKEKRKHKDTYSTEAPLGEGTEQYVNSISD
# [3] = target: Sentrin-specific protease 7 (Homo sapiens) (UniProt Q9BQF6); assay: SENP7 protease inhibitors, retest, confirmation, biochemical, luminescence, single concentration (AID 488917); conditions: recombinant SENP7, Z-RLRGG-aminoluciferin luminescence, 40 min; at 12.5 µM; stronger effect = higher value
# Sequence of Sentrin-specific protease 7 (Homo sapiens) (Q9BQF6 706-1050 limits assumed): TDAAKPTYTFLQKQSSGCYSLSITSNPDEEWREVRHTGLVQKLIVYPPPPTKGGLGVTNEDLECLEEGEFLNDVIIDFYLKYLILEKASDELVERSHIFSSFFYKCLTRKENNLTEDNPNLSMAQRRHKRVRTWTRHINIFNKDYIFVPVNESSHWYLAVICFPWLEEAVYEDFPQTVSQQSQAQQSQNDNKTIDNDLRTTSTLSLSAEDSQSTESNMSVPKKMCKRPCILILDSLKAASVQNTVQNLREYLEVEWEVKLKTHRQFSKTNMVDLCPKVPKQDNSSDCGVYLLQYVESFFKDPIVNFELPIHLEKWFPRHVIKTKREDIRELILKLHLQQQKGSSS
# Caspase-3 (Homo sapiens) = Caspase-3 (Homo sapiens) (UniProt P42574); assay: caspase-3 protease inhibitors, confirmation, selectivity assay for SENP inhibitor project, biochemical, single concentration (AID 488918;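 active = mean inhibition above about 50%, limit read from the data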;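 note: plate controls were enzyme with DMSO for no effect and wells without caspase-3 for full effect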); conditions: purified caspase-3, Z-DEVD-aminoluciferin luminescence, 60 min; at 12.5 µM; stronger effect = higher value
# Sequence of Caspase-3 (Homo sapiens) (P42574 28-227 limits assumed): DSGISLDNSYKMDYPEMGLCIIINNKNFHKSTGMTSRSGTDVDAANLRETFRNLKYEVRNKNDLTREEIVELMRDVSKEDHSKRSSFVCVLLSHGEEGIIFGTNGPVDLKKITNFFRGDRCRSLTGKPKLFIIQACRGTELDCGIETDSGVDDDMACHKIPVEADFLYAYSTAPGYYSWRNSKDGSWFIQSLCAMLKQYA
# [4] = luciferase luminescence interference by compounds, confirmation, artefact control for SENP inhibitor project, biochemical, single concentration, SENP8 reaction pre-completed (AID 488919;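 active = mean inhibition above about 50% when retested at one dose, limit read from the data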;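 note: plate controls were DMSO wells with completed reaction for no effect and substrate without enzyme for full effect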); conditions: Pre-incubated SENP8/Z-RLRGG-aminoluciferin, at 12.5 µM, stronger effect = higher value
# [5] = activators of apoptotic CHOP UPR arm, confirmation, cell-based, CHO-CHOP luciferase reporter, single concentration (AID 463112; in the data active = activation above about 33%;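 note: 0% = DMSO wells and 100% = tunicamycin 10 µg/mL wells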); conditions: CHO-CHOP cells, CHOP-luciferase reporter luminescence; at 10 µM; stronger effect = higher value; percent of tunicamycin response, DMSO as zero
# [6] = HIF-2a reporter inhibitor retest, confirmation, luminescence, 786-0 RCC cells (AID 651580;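 active = mean inhibition across four replicates of at least 40 percent at the single tested concentration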); conditions: HIF-2a luciferase reporter luminescence, overnight, at 18.8 µM, stronger effect = higher value
# [7] = HIF-1a luciferase reporter signal reduction – MiaPaCa-2 cells, single concentration, counter-screen for HIF-2a inhibitor project, confirmation (AID 651589;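 active = mean inhibition of the reporter signal across four replicates at the single tested dose of 50% or more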); conditions: MiaPaCa-2 HIF-1a luciferase reporter, desferoxamine, overnight; at 18.8 µM; stronger effect = higher value
# [8] = target: Tumor necrosis factor receptor superfamily member 10B (Homo sapiens) (UniProt O14763); assay: caspase-8 TRAIL sensitization, hit retest, confirmation, cell-based, NB7+caspase-8, with/without TRAIL, luminescence panel (AID 651596; in the data active = activity above about 50%); conditions: NB7 neuroblastoma + caspase-8, TRAIL sensitization, luminescence viability, with TRAIL, mean of runs, at 10 µM, stronger effect = higher value
# Sequence of Tumor necrosis factor receptor superfamily member 10B (Homo sapiens) (O14763 whole entry, looked up): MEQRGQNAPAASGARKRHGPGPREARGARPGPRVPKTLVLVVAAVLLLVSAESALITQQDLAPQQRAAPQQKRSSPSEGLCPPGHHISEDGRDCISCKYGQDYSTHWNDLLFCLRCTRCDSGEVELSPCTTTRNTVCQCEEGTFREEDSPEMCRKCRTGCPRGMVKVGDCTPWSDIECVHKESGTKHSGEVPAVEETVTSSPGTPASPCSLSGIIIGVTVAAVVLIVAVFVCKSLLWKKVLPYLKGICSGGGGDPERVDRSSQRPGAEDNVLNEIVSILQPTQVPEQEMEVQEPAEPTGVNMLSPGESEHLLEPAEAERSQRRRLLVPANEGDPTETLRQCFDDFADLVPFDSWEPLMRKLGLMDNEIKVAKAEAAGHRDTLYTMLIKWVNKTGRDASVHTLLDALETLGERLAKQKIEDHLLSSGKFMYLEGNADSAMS
# [9] = as above; conditions: NB7 neuroblastoma + caspase-8, without TRAIL, luminescence viability, without TRAIL, mean of runs, at 10 µM
# [10] = target: Tumor necrosis factor receptor superfamily member 10B (Homo sapiens) (UniProt O14763); assay: TRAIL sensitizers in caspase-8 expressing neuroblastoma cells, dose response, NB7 cells plus caspase-8, luminescence, panel (AID 652002); conditions: NB7 neuroblastoma +caspase-8, TRAIL sensitization, luminescence viability, NB7+Caspase-8, with TRAIL, run 1; at 12.5 µM (top of the series)
# [11] = target: Tumor necrosis factor receptor superfamily member 10B (Homo sapiens) (UniProt O14763); assay: as above; conditions: NB7 neuroblastoma +caspase-8, TRAIL sensitization, luminescence viability, NB7+Caspase-8, with TRAIL, run 2; at 12.5 µM (top of the series)
# [12] = as above; conditions: NB7 neuroblastoma +caspase-8, no TRAIL, compound-alone cytotoxicity counter-screen, luminescence viability, NB7+Caspase-8, run 1; at 12.5 µM (top of the series) unless noted
# [13] = as above; conditions: NB7 neuroblastoma +caspase-8, no TRAIL, compound-alone cytotoxicity counter-screen, luminescence viability, NB7+Caspase-8, run 2; at 12.5 µM (top of the series) unless noted
# [14] = inhibition of Brca1/Bard1 split-luciferase complementation, confirmation, counter-screen for Mdm2/MdmX interaction inhibitor project, luminescence, single concentration (AID 504668; call rule not given here); conditions: Brca1/Bard1 bimolecular luciferase complementation counterscreen, at 8 µM, stronger effect = higher value
# [15] = inhibitors of PAF-induced NF-kB signaling, retest, confirmation, cell-based, GFP fluorescence, single concentration (AID 602472; in the data active = inhibition above about 40%;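 note: stimulus PAF is a Pseudomonas aeruginosa filtrate and not platelet activating factor; plate controls were DMSO wells with stimulus for no effect and unstimulated DMSO wells for full effect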); conditions: KKLEB CF airway cells, overnight, at 5 µM, stronger effect = higher value
compound,measurement,setting,value
O=C(Nc1nc2ccc([N+](=O)[O-])cc2s1)c1ccncc1,inhibition,[1],16% (inactive)
same,inhibition,[2],17.5% (inactive)
same,inhibition,[3],15.1% (inactive)
same,inhibition,Caspase-3 (Homo sapiens),7.6% (inactive)
same,inhibition,[4],15.8% (inactive)
CCNc1nc(N)nc(Oc2ccc(OCC)nn2)n1,inhibition,[1],6.2% (inactive)
same,inhibition,[2],8.1% (inactive)
same,inhibition,[3],-2% (inactive)
same,inhibition,Caspase-3 (Homo sapiens),3.8% (inactive)
same,inhibition,[4],0.2% (inactive)
O=C(OCc1ccccc1F)c1ccc2c(c1)OCCO2,inhibition,[1],87.8% (active)
same,inhibition,[2],88.5% (active)
same,inhibition,[3],98.8% (active)
same,inhibition,Caspase-3 (Homo sapiens),74.5% (active)
same,inhibition,[4],78.6% (active)
Cc1cc(C)nc(S/C=C/C(=O)c2ccccc2)n1,activation,[5],83.4% (active)
same,inhibition,[6],58.6% (active)
same,inhibition,[7],98.9% (active)
C/C(=N\Nc1nc2ccccc2[nH]1)c1cccs1,inhibition,[1],49.6% (inactive)
same,inhibition,[2],49.2% (inactive)
same,inhibition,[3],81.2% (active)
same,inhibition,Caspase-3 (Homo sapiens),63.1% (active)
same,inhibition,[4],61.7% (active)
O=C(Nc1ccc(Cl)cc1)c1ccsn1,inhibition,[1],49.7% (inactive)
same,inhibition,[2],46.8% (inactive)
same,inhibition,[3],78.1% (active)
same,inhibition,Caspase-3 (Homo sapiens),60.3% (active)
same,inhibition,[4],51.9% (active)
COc1cccc(-c2nc3cc(C)ccc3o2)c1,inhibition,[1],96.1% (active)
same,inhibition,[2],99.2% (active)
same,inhibition,[3],102% (active)
same,inhibition,Caspase-3 (Homo sapiens),96.9% (active)
same,inhibition,[4],94.2% (active)
O=C(Nc1ccccc1F)c1ccc2c(c1)OCO2,inhibition,[1],72% (active)
same,inhibition,[2],66.7% (active)
same,inhibition,[3],90.9% (active)
same,inhibition,Caspase-3 (Homo sapiens),89.4% (active)
same,inhibition,[4],69.1% (active)
O=C(Nc1cccc2ccccc12)c1onc2c1CCCC2,inhibition,[1],-4.7% (inactive)
same,inhibition,[2],75% (active)
same,inhibition,[3],93.2% (active)
same,inhibition,Caspase-3 (Homo sapiens),78.6% (active)
same,inhibition,[4],81.4% (active)
O=C(/C(=C/c1cccc(Cl)c1)c1nc2ccccc2[nH]1)c1ccccc1,activation,[5],115% (active)
same,inhibition,[6],26.3% (inactive)
same,inhibition,[7],105% (active)
c1ccc(-c2cc(-c3ccccc3)[nH]n2)cc1,inhibition,[1],69.7% (active)
same,inhibition,[2],64.5% (active)
same,inhibition,[3],85.8% (active)
same,inhibition,Caspase-3 (Homo sapiens),38% (inactive)
same,inhibition,[4],71.4% (active)
C=CCNC(=S)N1CCN(CCN=Cc2c(C)[nH]n(-c3ccc([N+](=O)[O-])cc3)c2=O)CC1,inhibition,[1],0.7% (inactive)
same,inhibition,[2],21.1% (inactive)
same,inhibition,[3],28% (inactive)
same,inhibition,Caspase-3 (Homo sapiens),56.6% (active)
same,inhibition,[4],16.9% (inactive)
COc1cc(NC(=O)c2cncc(-c3ccc(C#N)cc3)c2)cc(C(=O)Nc2cccc(C(F)(F)F)c2)c1,activation,[5],83.5% (active)
same,activity,[8],54.6%
same,activity,[9],26.9%
same,"activity, % sensitization",[10],-1.86%
same,"activity, % sensitization",[11],-1.47%
same,"activity, % sensitization",[12],-11.8%
same,"activity, % sensitization",[13],-16.3%
COC(=O)c1sc(NC(=O)c2ccc(OC)cc2OC)nc1C,inhibition,[1],56.9% (active)
same,inhibition,[2],34.4% (inactive)
same,inhibition,[3],22.1% (inactive)
same,inhibition,Caspase-3 (Homo sapiens),66.4% (active)
same,inhibition,[4],-5.6% (inactive)
CC(C)CCNC(=O)c1ccc2c(Cl)c3c(nc2c1)CCC3,inhibition,[1],84.1% (active)
same,inhibition,[2],88.3% (active)
same,inhibition,[3],97.4% (active)
same,inhibition,Caspase-3 (Homo sapiens),57.1% (active)
same,inhibition,[4],52.5% (active)
CC1=CC(C)(C)Nc2ccc(OC(=O)CN3C(=O)C4CCCCC4C3=O)cc21 (centres undefined),activation,[5],68% (active)
same,inhibition,[6],86.9% (active)
same,inhibition,[7],86.2% (active)
CN(CC(=O)Nc1ccc(Cl)cc1)C(=O)CNC(=O)c1ccc2ccccc2c1,inhibition,[1],15.1% (inactive)
same,inhibition,[2],12.3% (inactive)
same,inhibition,[3],66.3% (active)
same,inhibition,Caspase-3 (Homo sapiens),21.6% (inactive)
same,inhibition,[4],1.1% (inactive)
O=C(Nc1ccc(OC(F)(F)F)cc1)c1ccc2c(c1)no[n+]2[O-],activation,[5],24.4% (inactive)
same,activity,[8],90%
same,activity,[9],96.8%
O=C1/C(=C/c2cccs2)CCc2ccccc21,inhibition,[1],98.3% (active)
same,inhibition,[2],99.1% (active)
same,inhibition,[3],101% (active)
same,inhibition,Caspase-3 (Homo sapiens),95.8% (active)
same,inhibition,[4],97.6% (active)
Cc1cccc(-n2ncc(Cl)c(Cl)c2=O)c1,activation,[5],29.5% (inactive)
same,inhibition,[6],26.4% (inactive)
same,inhibition,[7],101% (active)
same,activity,[8],99.6%
same,activity,[9],99.7%
O=C(CCl)Nc1cccc(CP(=O)(c2ccccc2)c2ccccc2)c1,activation,[5],34% (active)
same,inhibition,[14],27.6% (active)
same,inhibition,[15],-20.6% (inactive)
same,inhibition,[6],22.9% (inactive)
same,inhibition,[7],51.3% (active)
COc1ccc2occ(C(=O)c3ccc(N=C(C)N(C)C)cc3)c2c1,inhibition,[1],44.8% (inactive)
same,inhibition,[2],42.5% (inactive)
same,inhibition,[3],73% (active)
same,inhibition,Caspase-3 (Homo sapiens),65.7% (active)
same,inhibition,[4],51.3% (active)
CCCCSc1nnc(-c2ccc(C)cc2)o1,inhibition,[1],19.5% (inactive)
same,inhibition,[2],60.5% (active)
same,inhibition,[3],85.3% (active)
same,inhibition,Caspase-3 (Homo sapiens),55% (active)
same,inhibition,[4],23.2% (inactive)
Cc1[nH]n(C(N)=S)c(=O)c1N=Nc1ccc(Cl)cc1Cl,inhibition,[1],81.4% (active)
same,inhibition,[2],89.8% (active)
same,inhibition,[3],93.3% (active)
same,inhibition,Caspase-3 (Homo sapiens),85.3% (active)
same,inhibition,[4],38.9% (inactive)
